Several values for one entry are separate records, joined by “and”; a condition that tells them apart may be missing. Identical values can stand only once. Activity calls are given as the source filed them. Unless noted, the rule behind the calls is not given here. Non-standard residues stand in square brackets, D forms with d. Residues, ends and D or L forms follow the SMILES beside them. pGlu = O=C1CC[C@@H](C(=O)O)N1; Thz = O=C(O)[C@@H]1CSCN1
Test system: Hepatitis C virus NS3 helicase
Assay: blockers of NS3h binding to DNA – biochemical, fluorescence polarization, NIH Clinical Collection, primary screen (AID 743270)
Conditions: NS3 helicase binding to Cy5-dT15 DNA, active compounds read high, concentration not given here

Structure (SMILES) | inhibition
C[C@H]1O[C@H](O[C@H]2[C@H](O)[C@@H](O)[C@@H](O[C@H]3[C@H](O)[C@@H](O)C(O)O[C@@H]3CO)O[C@@H]2CO)[C@H](O)[C@@H](O)[C@@H]1N[C@H]1C=C(CO)[C@@H](O)[C@H](O)[C@H]1O (stereo partly drawn) | 4.36% (inactive)
CCCCN1CCCC1CNC(=O)c1cc(C#N)c2ccccc2c1OC (stereo not drawn) | -0.22% (inactive)
COc1ccc2[nH]c(S(=O)Cc3ncc(C)c(OC)c3C)nc2c1 (stereo not drawn) | -1.19% (inactive)
CCN(CC)CC#CCOC(=O)C(O)(c1ccccc1)C1CCCCC1 (stereo not drawn) | -5.91% (inactive)
COc1nc(C)nc(Cl)c1NC1=NCCN1 | 4.36% (inactive)
CC(Cc1ccc(O)c(O)c1)(NN)C(=O)O (stereo not drawn) | -2.27% (inactive)
Cc1cc2c(s1)Nc1ccccc1N=C2N1CCN(C)CC1 | -1.19% (inactive)

Target: Single-stranded DNA-binding protein (Escherichia coli (strain K12)) (UniProt P0AGE0)
Assay: SSB-ssDNA binding inhibitors – biochemical, fluorescence polarization, NIH Clinical Collection, counter-screen for HCV NS3 helicase inhibitor project (AID 743271; in the data active = inhibition above about 28%)
Conditions: E. coli SSB-DNA binding, active compounds read high, concentration not given here

Structure (SMILES) | inhibition
O=C1CN2Cc3c(ccc(Cl)c3Cl)N=C2N1 | -7.03% (inactive)
COC(=O)C[C@](O)(CCCC(C)(C)O)C(=O)O[C@@H]1C(OC)=C[C@]23CCCN2CCc2cc4c(cc2[C@H]13)OCO4 | 1.18% (inactive)
CNCC[C@H](Oc1cccc2ccccc12)c1cccs1 | 2.98% (inactive) and -4.33% (inactive)
O=c1[nH]c(=O)n(C2CCCO2)cc1F (stereo not drawn) | 5.29% (inactive)
CSc1nc2cc(Oc3cccc(Cl)c3Cl)c(Cl)cc2[nH]1 | 3.75% (inactive)
CN(C)CCc1c[nH]c2ccc(Cn3cncn3)cc12 | 5.29% (inactive)
COc1ccc(C[C@H](C)NC[C@@H](O)c2ccc(O)c(NC=O)c2)cc1 | -0.1% (inactive)
CC(C)C[C@H](NC(=O)[C@@H](O)[C@H](N)Cc1ccccc1)C(=O)O | 9.06% (inactive)
C[C@@H](c1ncncc1F)[C@](O)(Cn1cncn1)c1ccc(F)cc1F | -6.26% (inactive)
CN(C)CCCC1(c2ccc(F)cc2)OCc2cc(C#N)ccc21 (stereo not drawn) | -1.64% (inactive) and 0.29% (inactive)
CCOC(=O)c1ccc(OC(=O)CCCCCN=C(N)N)cc1 | -1.64% (inactive)
CC(C)NCC(O)c1ccc(NS(C)(=O)=O)cc1 (stereo not drawn) | -3.95% (inactive)
CC(=O)NC[C@H]1CN(c2ccc(N3CCOCC3)c(F)c2)C(=O)O1 | 2.21% (inactive)
CC(CCCCC(=O)Nc1ccc(C(F)(F)F)cc1)NCCc1cnc[nH]1 (stereo not drawn) | -4.33% (inactive)
O=C(c1ccc(OCCN2CCCCC2)cc1)c1c(-c2ccc(O)cc2)sc2cc(O)ccc12 | 4.1% (inactive)
O=C1CC[C@@H](C(=O)N2CSC[C@H]2C(=O)O)N1 ([pGlu]-[Thz]-OH) | 3.75% (inactive)

Structure (SMILES) | inhibition
CN/C(=C\[N+](=O)[O-])NCCSCc1csc(CN(C)C)n1 | -0.1% (inactive)
CNCC[C@@H](Oc1ccccc1C)c1ccccc1 | -3.95% (inactive)
CN(C)CCOc1ccc(/C(=C(/CCCl)c2ccccc2)c2ccccc2)cc1 | 20.1% (inactive)
CC(C)(S)C(N)C(=O)O (stereo not drawn) | -2.76% (inactive)
CC[C@H]1OC(=O)[C@H](C)[C@@H](O[C@H]2C[C@@](C)(OC)[C@@H](O)[C@H](C)O2)[C@H](C)[C@@H](O[C@@H]2O[C@H](C)C[C@H](N(C)C)[C@H]2O)[C@](C)(O)C[C@@H](C)CN(C)[C@H](C)[C@@H](O)[C@]1(C)O | -1.24% (inactive)
NCC(O)c1ccc(O)c(O)c1 (stereo not drawn) | 0.29% (inactive)
CN1CC(=O)N2[C@H](c3ccc4c(c3)OCO4)c3[nH]c4ccccc4c3C[C@@H]2C1=O | -0.1% (inactive)
Cc1cnc(C(=O)NCCc2ccc(S(=O)(=O)NC(=O)NC3CCCCC3)cc2)cn1 | -2% (inactive)
C/C(=C\C(=O)OCCCCCCCCC(=O)O)C[C@@H]1OC[C@H](C[C@@H]2O[C@H]2[C@@H](C)[C@H](C)O)[C@@H](O)[C@H]1O | -5.05% (inactive)
C[C@H]1O[C@H](O[C@H]2[C@H](O)[C@@H](O)[C@@H](O[C@H]3[C@H](O)[C@@H](O)C(O)O[C@@H]3CO)O[C@@H]2CO)[C@H](O)[C@@H](O)[C@@H]1N[C@H]1C=C(CO)[C@@H](O)[C@H](O)[C@H]1O (stereo partly drawn) | 0.67% (inactive)
CCCCN1CCCC1CNC(=O)c1cc(C#N)c2ccccc2c1OC (stereo not drawn) | 2.76% (inactive)
COc1ccc2[nH]c(S(=O)Cc3ncc(C)c(OC)c3C)nc2c1 (stereo not drawn) | -0.1% (inactive)
CCN(CC)CC#CCOC(=O)C(O)(c1ccccc1)C1CCCCC1 (stereo not drawn) | 1.05% (inactive)
COc1nc(C)nc(Cl)c1NC1=NCCN1 | 5.29% (inactive)
CC(Cc1ccc(O)c(O)c1)(NN)C(=O)O (stereo not drawn) | -0.48% (inactive)
Cc1cc2c(s1)Nc1ccccc1N=C2N1CCN(C)CC1 | -3.18% (inactive)

Test system: not listed separately
Assay: compounds distorting NS3 helicase fluorescence signal – biochemical, NIH Clinical Collection, artefact control for HCV NS3 helicase inhibitor project (AID 743272);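 note: HCV NS3 helicase with a Cy5 labelled single stranded DNA probe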
Conditions: fluorescence interference counterscreen, HCV NS3 helicase assay; active compounds read low

Structure (SMILES) | fluorescence ratio
O=C1CN2Cc3c(ccc(Cl)c3Cl)N=C2N1 | 1.02 (inactive)
COC(=O)C[C@](O)(CCCC(C)(C)O)C(=O)O[C@@H]1C(OC)=C[C@]23CCCN2CCc2cc4c(cc2[C@H]13)OCO4 | 0.99 (inactive)
CNCC[C@H](Oc1cccc2ccccc12)c1cccs1 | 0.93 (inactive) and 0.89 (inactive)
O=c1[nH]c(=O)n(C2CCCO2)cc1F (stereo not drawn) | 1.04 (inactive)
CSc1nc2cc(Oc3cccc(Cl)c3Cl)c(Cl)cc2[nH]1 | 0.96 (inactive)
CN(C)CCc1c[nH]c2ccc(Cn3cncn3)cc12 | 0.91 (inactive)
COc1ccc(C[C@H](C)NC[C@@H](O)c2ccc(O)c(NC=O)c2)cc1 | 0.98 (inactive)
CC(C)C[C@H](NC(=O)[C@@H](O)[C@H](N)Cc1ccccc1)C(=O)O | 0.88 (inactive)
C[C@@H](c1ncncc1F)[C@](O)(Cn1cncn1)c1ccc(F)cc1F | 1.02 (inactive)
CN(C)CCCC1(c2ccc(F)cc2)OCc2cc(C#N)ccc21 (stereo not drawn) | 0.99 (inactive) and 1.03 (inactive)
CCOC(=O)c1ccc(OC(=O)CCCCCN=C(N)N)cc1 | 0.95 (inactive)
Cc1c(C(=O)NN2CCCCC2)nn(-c2ccc(Cl)cc2Cl)c1-c1ccc(I)cc1 | 0.92 (inactive)
CC(C)NCC(O)c1ccc(NS(C)(=O)=O)cc1 (stereo not drawn) | 0.98 (inactive)
CC(=O)NC[C@H]1CN(c2ccc(N3CCOCC3)c(F)c2)C(=O)O1 | 1.04 (inactive)
CC(CCCCC(=O)Nc1ccc(C(F)(F)F)cc1)NCCc1cnc[nH]1 (stereo not drawn) | 0.92 (inactive)
O=C(c1ccc(OCCN2CCCCC2)cc1)c1c(-c2ccc(O)cc2)sc2cc(O)ccc12 | 0.8 (active)
O=C1CC[C@@H](C(=O)N2CSC[C@H]2C(=O)O)N1 ([pGlu]-[Thz]-OH) | 0.96 (inactive)

Structure (SMILES) | fluorescence ratio
CN/C(=C\[N+](=O)[O-])NCCSCc1csc(CN(C)C)n1 | 0.97 (inactive)
CNCC[C@@H](Oc1ccccc1C)c1ccccc1 | 0.98 (inactive)
Cc1cccc(CCN2CCC(C(=O)c3ccc(NS(C)(=O)=O)cc3)CC2)n1 | 0.95 (inactive)
CN(C)CCOc1ccc(/C(=C(/CCCl)c2ccccc2)c2ccccc2)cc1 | 0.82 (inactive)
CC(C)(S)C(N)C(=O)O (stereo not drawn) | 0.98 (inactive)
CC[C@H]1OC(=O)[C@H](C)[C@@H](O[C@H]2C[C@@](C)(OC)[C@@H](O)[C@H](C)O2)[C@H](C)[C@@H](O[C@@H]2O[C@H](C)C[C@H](N(C)C)[C@H]2O)[C@](C)(O)C[C@@H](C)CN(C)[C@H](C)[C@@H](O)[C@]1(C)O | 1.02 (inactive)
NCC(O)c1ccc(O)c(O)c1 (stereo not drawn) | 0.99 (inactive)
CN1CC(=O)N2[C@H](c3ccc4c(c3)OCO4)c3[nH]c4ccccc4c3C[C@@H]2C1=O | 1 (inactive)
Cc1cnc(C(=O)NCCc2ccc(S(=O)(=O)NC(=O)NC3CCCCC3)cc2)cn1 | 0.98 (inactive)
C/C(=C\C(=O)OCCCCCCCCC(=O)O)C[C@@H]1OC[C@H](C[C@@H]2O[C@H]2[C@@H](C)[C@H](C)O)[C@@H](O)[C@H]1O | 1.03 (inactive)
C[C@H]1O[C@H](O[C@H]2[C@H](O)[C@@H](O)[C@@H](O[C@H]3[C@H](O)[C@@H](O)C(O)O[C@@H]3CO)O[C@@H]2CO)[C@H](O)[C@@H](O)[C@@H]1N[C@H]1C=C(CO)[C@@H](O)[C@H](O)[C@H]1O (stereo partly drawn) | 1.03 (inactive)
CCCCN1CCCC1CNC(=O)c1cc(C#N)c2ccccc2c1OC (stereo not drawn) | 0.91 (inactive)
COc1ccc2[nH]c(S(=O)Cc3ncc(C)c(OC)c3C)nc2c1 (stereo not drawn) | 1.01 (inactive)
CCN(CC)CC#CCOC(=O)C(O)(c1ccccc1)C1CCCCC1 (stereo not drawn) | 0.97 (inactive)
COc1nc(C)nc(Cl)c1NC1=NCCN1 | 1.07 (inactive)
CC(Cc1ccc(O)c(O)c1)(NN)C(=O)O (stereo not drawn) | 1.05 (inactive)
Cc1cc2c(s1)Nc1ccccc1N=C2N1CCN(C)CC1 | 1 (inactive)

— PubChem BioAssay
